Assay results reported in PubChem BioAssay.

Columns and labels:
PEG-3 [1] = molecular target: PEG-3 (UniProt Q6IN02); experiment: Peg3 promoter luciferase inhibitors, potency, dose response, cell-based, HeLa, CREF/GAPDH counter-screen panel (AID 624167); settings: CREF/GAPDH counter-screens; HeLa PEG-Prom luciferase reporter, overnight, run 1, dose range 1, at 100 µM (top of the series) unless noted
PEG-3 [2] = molecular target: PEG-3 (UniProt Q6IN02); experiment: as above; settings: CREF/GAPDH counter-screens; HeLa PEG-Prom luciferase reporter, overnight, run 2, dose range 1, at 100 µM (top of the series) unless noted

Sequence of PEG-3 (Q6IN02 whole entry, looked up): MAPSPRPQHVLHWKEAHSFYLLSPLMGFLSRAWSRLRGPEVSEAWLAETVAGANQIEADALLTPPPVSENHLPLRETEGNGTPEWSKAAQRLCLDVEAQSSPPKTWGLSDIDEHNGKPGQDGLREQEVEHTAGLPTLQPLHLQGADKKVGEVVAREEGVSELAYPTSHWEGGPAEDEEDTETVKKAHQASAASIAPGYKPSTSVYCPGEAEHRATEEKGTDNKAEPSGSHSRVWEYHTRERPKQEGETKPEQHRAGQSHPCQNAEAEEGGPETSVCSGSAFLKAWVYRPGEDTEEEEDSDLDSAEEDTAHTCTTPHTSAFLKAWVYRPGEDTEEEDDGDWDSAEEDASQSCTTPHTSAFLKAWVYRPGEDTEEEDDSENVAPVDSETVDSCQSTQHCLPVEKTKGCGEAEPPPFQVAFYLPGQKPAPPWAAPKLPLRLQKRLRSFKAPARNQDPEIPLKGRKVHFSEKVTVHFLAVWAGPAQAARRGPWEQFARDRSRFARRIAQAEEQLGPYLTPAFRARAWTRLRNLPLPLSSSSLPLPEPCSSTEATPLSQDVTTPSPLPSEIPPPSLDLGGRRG

Structure (SMILES)	inhibition (PEG-3 [1]) [%]	inhibition (PEG-3 [2]) [%]
C/C(=N\N=C(N)N)c1ccc(Cl)c(Cl)c1	102	101
COc1cc(CNCCN2CCOCC2)ccc1OCc1ccc(Cl)cc1Cl	102	101
CCCCN(C)CCNC(=O)c1cc(-c2cccnc2)nc2ccc(S(=O)(=O)N3CCC(C)CC3)cc12	100	96.1
CC(C)CC(N)c1csc(NC(=O)Nc2ccccc2C(C)C)n1 (stereo not given)	99	101
CN(C)CC1CCC/C(=C\c2ccc(OC(=O)/C=C/c3ccccc3)cc2)C1=O (stereo not given)	97.5	102
Cc1ccc(NC(=O)Nc2ccnc(-c3cccnc3)n2)cc1	44.3	8.15
COc1ccc(/C=C/C(=O)c2ccc3c4c(cccc24)CC3)cc1OC	101	102
Cc1cc(Cl)n2ncc(-c3ccccc3)c2n1	102	102
COc1ccc(CNCCC(c2ccccc2)c2ccc(OC(C)C)cc2)cc1OC (stereo not given)	101	102
CC(C)(C)c1ccc(/C=N/Nc2ccc(C(=O)O)cc2)cc1	89	98.5
O=C(Nc1ccccc1)c1nc[nH]c1C(=O)NCCCNC(=O)c1[nH]cnc1C(=O)Nc1ccccc1	-24.6	96.8
CC(=O)c1cccc(-c2csc3ncnc(Sc4nnnn4C)c23)c1	99.4	100
CN(C)CC1CCC/C(=C/c2ccc(Cl)cc2)C1=O (stereo not given)	102	98.7
O=C(C[n+]1ccc(-c2cc(C(=O)Nc3cccc(C(F)(F)F)c3)c3ccccc3n2)cc1)c1cccc([N+](=O)[O-])c1	101	102
CCCN(CCC)CCCNC(=S)Nc1ccc2nc(N3CCCC3)cc(C)c2c1	99.6	98.1
CCC(C)Sc1ccc(-c2nc3ccccn3c2NCc2ccccc2)cc1OC (stereo not given)	102	89.4
CC(=O)OCCNc1cc(SCc2ccco2)c2nonc2c1[N+](=O)[O-]	100	98.1
CCCc1nc2oc3c(NCCCN(C)C)ncnc3c2c2c1CCCC2	102	101
COC(=O)c1cn(NC(=O)c2cc([N+](=O)[O-])ccc2F)c(=O)c2ccccc12	95.3	94
CCOC(=O)c1ccc(NC(=O)C2CCCN(S(=O)(=O)c3ccc(F)cc3)C2)cc1 (stereo not given)	97.3	100
CN(C)CCNc1ccc2ncn3c4ccc(O)cc4c(=O)c1c23	101	99.7
N#Cc1cc2c(nc1SC1CC(=O)N(c3ccccc3)C1=O)CCC2 (stereo not given)	33.5	25.6

Structure (SMILES)	inhibition (PEG-3 [1]) [%]	inhibition (PEG-3 [2]) [%]
Cn1nnnc1Sc1ncnc2scc(-c3ccsc3)c12	102	102
C[C@@]12C(=O)Nc3cc(Cl)ccc3C(=O)N1[C@H]1c3cc(Cl)ccc3OC[C@@H]1[C@@H]2c1ccccc1	32.1	36.4
Cc1ccc(C(=O)N(CCCN(C)C)c2nc3ccc(Cl)cc3s2)cc1C	99.5	101
CCC(=C(c1ccc(OC)cc1)c1ccc(OC)cc1)c1cn(CC(O)CN2CCN(C)CC2)c2ccccc12 (stereo not given)	99.5	98.3
CCCCCCCCCC[N+](C)(C)CC/C=C1/c2ccccc2Sc2ccc(Cl)cc21	99.8	101
COC(=O)CSC1=NS(=O)(=O)c2ccccc21	66.3	98
COc1cc(-c2cc(C(=O)Nc3cc(S(=O)(=O)N4CCOCC4)ccc3C)c3ccccc3n2)cc(OC)c1OC	55.1	61.8
COc1cccc2c1C(=N)c1c(O)c3c(c(O)c1C2=O)CC(O)(C(C)=O)CC3OC1CC(N)C(O)C(C)O1 (stereo not given)	99.1	102
COc1ccc(-n2ncc3c(N(C)C4CCCCC4)ncnc32)cc1	96.6	89.4
C[C@@H](NCCCn1cnc2c(OCc3ccccc3)ncnc21)c1cccc2ccccc12	94.9	101
CN(Cc1ccccc1)C(=O)c1ccc(Nc2nc(C(N)Cc3ccccc3)cs2)nc1 (stereo not given)	102	101
CCN(Cc1ccccc1)S(=O)(=O)c1ccc(C(=O)N(CCCN(C)C)c2nc3cc4c(cc3s2)OCO4)cc1	102	101
O=C(CCN1C(=O)/C(=C/c2cccs2)SC1=S)N1CCCCC1	96.2	94.3
COC(=O)Cc1[nH]n(-c2nc3ccccc3s2)c(=O)c1C(C)=Nc1ccc(Cl)cc1	88.1	94.2
O=C(CCCN1C(=O)/C(=C/c2ccccc2Cl)SC1=S)NNC(=O)c1ccccc1Cl	100	101
CC1CCCCN1C(=O)c1cccc(NC2=C(Cl)C(=O)N(Cc3ccccc3)C2=O)c1 (stereo not given)	101	101
OC1(c2ccc(Cl)c(Cl)c2)C[n+]2ccccc2N1Cc1ccccc1 (stereo not given)	95	101
Nc1c(C(=O)Nc2cccc(C(=O)O)c2)sc2nc3c(cc12)CCCC3	92.6	77.5
CCOc1cc(CNCCO)cc(Br)c1OCc1ccccc1Cl	100	99.1
COc1cccc(/C=C2/Sc3ccc(C(=O)NCCCN4CCCC4)cc3NC2=O)c1	102	99
CC(=O)NC(c1ccccc1)c1cc(Cl)c2cccnc2c1O (stereo not given)	96.6	99.7
O=C(CCN1C(=O)/C(=C/c2ccc(F)cc2)SC1=S)N[C@@H](CO)Cc1ccccc1	36.9	72

Structure (SMILES)	inhibition (PEG-3 [1]) [%]	inhibition (PEG-3 [2]) [%]
COc1ccc(-c2ccc3[nH]c4c(c3c2)CCN2C[C@@H]([C@H](C)O)[C@@H](N(C)C(=O)Nc3cc(Cl)cc(Cl)c3)C[C@@H]42)cc1	96.3	96.5
O=C(Nc1ccc(CN2CCCCC2)cc1)Nc1ccc(Br)cc1Cl	99	101
Cc1cc(-n2c(SCC(=O)Nc3ccc(F)c(F)c3)nc3n[nH]c(C)c3c2=N)ccc1Cl	100	95.3
COc1ccc(C23CC4CC(CC(C4)C2)C3)cc1C(=O)NCCN(C)C	101	102
CN1Cc2c(N3CCOCC3)nc3sc(C(=O)c4ccc(Br)cc4)c(N)c3c2CC1(C)C	99	101
COc1ccc(CC(N)c2csc(NC(=O)Nc3ccccc3C(C)(C)C)n2)cc1 (stereo not given)	102	98.5
COCC(C)n1c(C)cc(C(=O)COC(=O)c2cccn2C)c1C (stereo not given)	75.2	83.3
COc1ccccc1CCNC(=O)C1CCN(c2nnc(C)c3c(C)n(-c4ccc(C)cc4)nc23)CC1	99	97.3
CC(C(=O)NC1CCCC1)N(C(=O)Cn1nnc(-c2ccc(F)cc2)n1)c1ccccc1F (stereo not given)	99.3	102
Cc1ccc(C)c(OCC(O)CN2CCC(CN3C(=O)c4cccc5cccc(c45)C3=O)CC2)c1 (stereo not given)	99.2	96.1
COc1cccc(N2CCN(CC(=O)Nc3ccccc3C(=O)NCc3ccccc3)CC2)c1	56.8	70.2
COc1ccccc1NC(=O)Nc1nc(C(N)CCc2ccccc2)cs1 (stereo not given)	95.9	102
CN(C)CCNc1ncnc2c1ncn2[C@H]1CN(Cc2ccc(-c3ccccc3)cc2)C[C@@H](CO)O1	100	101
Oc1ccc(C[C@H]2CNCCN2CCc2cc(C(F)(F)F)cc(C(F)(F)F)c2)cc1	97.5	102
O=C(c1ccccc1)N(C(=O)c1ccccc1)c1ncnc2c1C(c1ccccc1)c1c(ccc3ccccc13)O2 (stereo not given)	52.7	28.4
Cc1ccc(-c2nnc(N3CCN(c4ccccn4)CC3)c3ccccc23)cc1	98	101
Cc1ccc(C(=O)N2CCN(c3ccc([N+](=O)[O-])c(NCc4cccnc4)c3)CC2)cc1	48.8	47.4
N#C/C(=C\c1cccc([N+](=O)[O-])c1)C(=O)NCc1ccc(Cl)cc1	99.3	101
CCc1ccc2c(c1)Sc1ccccc1CC2N1CCN(C)CC1 (stereo not given)	102	102
CCOC(=O)c1ccc2ncc(C(=O)OCC)c(NCCN(C)C)c2c1	73	77.3
O=C(c1ccco1)N1CCN(c2ncnc3c2[nH]c2ccc(Br)cc23)CC1	99.5	98.2
COc1ccccc1CNC(=O)c1c(N)n(CCCN2CCOCC2)c2nc3ccccc3nc12	99.1	99

Structure (SMILES)	inhibition (PEG-3 [1]) [%]	inhibition (PEG-3 [2]) [%]
COc1ccc(CN(C)C(=O)c2cc(-c3ccccc3)nc3ccc(C)cc23)c(OC)c1OC	94.8	96.5
O=C(Nc1cccc(S(=O)(=O)N2CCOCC2)c1)c1ccc2c(=O)n3c(nc2c1)CCCCC3	96.5	98
COc1ccc(CC(=O)N(Cc2ccccc2)c2ccccc2)cc1S(=O)(=O)N1CCOCC1	82.4	91.1
O=c1[nH]c(=O)n(C2OC(CO)C(O)C2O)cc1F (stereo not given)	68.7	76.9
CCn1c2ccccc2c2cc(NC(=O)C(C)OC(=O)c3ccc(NC(=O)CC#N)cc3)ccc21 (stereo not given)	97.5	83.1
O=C(Nc1ccc2oc(-c3ccncc3)nc2c1)c1ccc([N+](=O)[O-])o1	99	101
CN1CCN(CCNC(=O)c2ccc3nc(-c4ccc(F)cc4)c(-c4ccc(F)cc4)nc3c2)CC1	99.2	98.2
COc1ccc2sc3cccc(NCCN(C)C)c3c(=O)c2c1	98	99.2
COc1ccc(-c2nc(NC(=O)c3n[nH]c(=O)c4ccccc34)sc2C)cc1	14	30.7
c1ccc(C[C@H]2CNCCN2CCCCC2CCCCC2)cc1	102	101
COc1cc(C=NO)nc(-c2ccccn2)c1	71.9	73.1
CCOC(=O)C1=C(COCCN)NC(C)=C(C(=O)OC)C1c1ccccc1Cl (stereo not given)	98.7	100
CCCCCCC=C1CCC(CN2CCCC2)C1=O (stereo not given)	98.4	101
Oc1c(Cl)cc(Cl)c2cccnc12	80.8	80.6
CN(C)CCNC(=O)/C(=C/c1ccc(-c2ccc(Cl)cc2)o1)NC(=O)c1ccccc1	102	98.6
COc1ccc(C2c3ccc4ccccc4c3Oc3ncn(CCO)c(=N)c32)cc1OC (stereo not given)	99.1	101
CCc1nc(Sc2nnnn2-c2ccccc2)c2c3c(sc2n1)CCCC3	68.7	91.8
CC(NC(=O)c1ccc([N+](=O)[O-])o1)C12CC3CC(CC(C3)C1)C2 (stereo not given)	99.4	98.5
CNCC[C@H](Oc1cccc2ccccc12)c1cccs1	102	98.8
